From the supplement of paper PMC13380429
Structures can show the parent of a compound that is named as a salt.

System: Vero E6 infected with SARS-CoV-2
Experiment: inhibition of SARS-CoV-2 cytopathic effect; higher = more antiviral protection, active = above 15
Settings: 48 h

Measured: inhibition of SARS-CoV-2 cytopathic effect

CN(C)CC/C=C1\c2ccccc2CSc2ccccc21 [dosulepin]
inactive: 1 nM -1.78% | 8.33 nM 1.37% | 100 nM 5.41% | 833.33 nM -0.17% | 10000 nM -8.17%

[O-][n+]1cccc(CO)c1 [mepiroxol]
inactive: 1 nM 0.82% | 8.33 nM -0.73% | 100 nM 2.65% | 833.33 nM -0.59% | 10000 nM 2.31%

CO[C@@H]1[C@H](O)[C@@H](CO)O[C@H]1n1cnc2c(NC3CCCCC3)ncnc21
inactive: 1 nM -0.97% | 8.33 nM 1.94% | 100 nM 8.69% | 833.33 nM 1.46% | 10000 nM -0.79%

CN1CCC(CNc2ccc3ncc(-c4cccc(OC(F)(F)F)c4)n3n2)CC1
inactive: 1 nM 2.01% | 8.33 nM 5.2% | 100 nM 2.97% | 833.33 nM -0.97%
active: 10000 nM 19.8%

Cc1c(-c2cnccn2)ssc1=S [oltipraz]
inactive: 1 nM 1.51% | 8.33 nM 4.72% | 100 nM 3.49% | 833.33 nM 5.97% | 10000 nM 0.75%

c1ccc(C(NCc2cccnc2)(c2ccccc2)c2ccccc2)cc1
inactive: 1 nM 1.69% | 8.33 nM 4.02% | 100 nM 1% | 833.33 nM 1.58% | 10000 nM 2.26%

O=C(N[C@@H]1CC[C@@H](c2cccc(F)c2F)CN(CC(F)(F)F)C1=O)N1CCC(n2c(=O)[nH]c3ncccc32)CC1 [telcagepant]
inactive: 1 nM 0.8% | 8.33 nM 6.42% | 100 nM 7.5% | 833.33 nM 2.53% | 10000 nM 5.63%

CCCSc1nc(N[C@@H]2C[C@H]2c2ccc(F)c(F)c2)c2nnn([C@@H]3C[C@H](OCCO)[C@@H](O)[C@H]3O)c2n1 [ticagrelor]
inactive: 1 nM -0.64% | 8.33 nM 1.24% | 100 nM -0.46% | 833.33 nM 0.82% | 10000 nM 1.32%

O=c1[nH]cnc2c1cnn2[C@@H]1O[C@H](CO)[C@@H](O)[C@H]1O [allopurinol-riboside]
inactive: 1 nM 0.99% | 8.33 nM 0.92% | 100 nM 2.88% | 833.33 nM 0.52% | 10000 nM 1.75%

CC1(N)CCN(c2cnc(-c3cccc(Cl)c3Cl)c(N)n2)CC1
inactive: 1 nM -2.86% | 8.33 nM 2.23% | 100 nM 2.58% | 833.33 nM -1.51% | 10000 nM -9.83%

CN(C)CCCN1c2ccccc2Sc2ccc(C(F)(F)F)cc21 [triflupromazine]
inactive: 1 nM 1.3% | 8.33 nM -0.49% | 100 nM -1.51% | 833.33 nM 1.78% | 10000 nM 0.59%

O=C1NS(=O)(=O)c2ccccc21 [saccharin]
inactive: 1 nM 0.13% | 8.33 nM -1.09% | 100 nM 0.17% | 833.33 nM -0.12% | 10000 nM -2.82%

Cc1ccc(S(=O)(=O)/C=C/C#N)cc1
active: 10000 nM 18.8%
inactive: 1 nM 0.18% | 8.33 nM -2.24% | 100 nM 0.01% | 833.33 nM 4.59%

Cc1cc(O)c(C(=O)N[C@@H](C(=O)N[C@@H]2C(=O)N3C(C(=O)O)=C(CSc4nnnn4C)CS[C@H]23)c2ccc(O)cc2)cn1 [cefpiramide]
inactive: 1 nM -0.65% | 8.33 nM -0.72% | 100 nM 0.85% | 833.33 nM 2.35% | 10000 nM 3.6%

CN(N=O)C(=O)N[C@@H](C=O)[C@@H](O)[C@H](O)[C@H](O)CO [streptozotocin]
inactive: 1 nM -2.28% | 8.33 nM -2.25% | 100 nM 2.59% | 833.33 nM 1% | 10000 nM 3.27%

CC[N+](CC)(CCNC(=O)C(=O)NCC[N+](CC)(CC)Cc1ccccc1Cl)Cc1ccccc1Cl [ambenonium]
inactive: 1 nM 0.39% | 8.33 nM -2.16% | 100 nM -1.45% | 833.33 nM 0.75% | 10000 nM 0.34%

O=C(Nc1cnc(Cl)nc1)c1ccc(F)c(F)c1
inactive: 1 nM 1.95% | 8.33 nM 1.13% | 100 nM 2.59% | 833.33 nM -0.85% | 10000 nM 0.14%

CCn1c(=O)c(-c2cc[nH]n2)cc2c(C)nc(N)nc21 [voxtalisib]
inactive: 1 nM 2.67% | 8.33 nM 3.03% | 100 nM 1.3% | 833.33 nM 0.46% | 10000 nM -4.32%

CN(C)CC/C=C1/c2ccccc2COc2ccc(CC(=O)O)cc21 [Olopatadine hydrochloride (Opatanol)]
inactive: 1 nM 1.34% | 8.33 nM 1.55% | 100 nM 1.65% | 833.33 nM 6.26% | 10000 nM 0.26%

O=C(NCCO)c1cccc(-c2cc(Nc3ccc(OC(F)(F)F)cc3)ncn2)c1
inactive: 1 nM 0.82% | 8.33 nM 1.06% | 100 nM 2.91% | 833.33 nM 3.22% | 10000 nM 0.55%
